Pf Dd2 inh: qHTS Primary assay for Inhibitors of Plasmodium falciparum Dd2 growth in vitro | P. falciparum Dd2 growth, SYBR Green, 72 h | Potency, µM (series often up to 28.9 µM), usual class: inhibitors | 4.3% of 120,000 active; active means well fitted inhibition curve with a large enough effect; further: nearly all actives have a fitted effect of over 65% in size
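Readout: SYBR Green fluorescence, 485 nm excitation, 535 nm emission, after ~16 h lysis at 37C. Before that, Dd2-infected red cells (2.5% hematocrit) grew 72 h with compound, 29 uM top final concentration.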
Of the large screens only hits and unclear results are named; the others gave an inactive call. The full list was thinned out, with hits kept by preference.

CCC1Oc2ccc(C)cc2N(CC(=O)NCc2ccc(F)cc2)C1=O (stereo not drawn)	none
CCOC(=O)C1=C(C)N=C2SC=C(CC(=O)Nc3cccc(OC)c3)N2C1c1cccc(OC)c1 (stereo not drawn)	Pf Dd2 inh 11µM
Cc1cccc(CN2C(=O)c3ccccc3S(=O)(=O)c3ccc(C(=O)N4CCCC4)cc32)c1	none
CCN1CCN(C(=O)c2ccc3c(c2)N(Cc2ccc(Cl)cc2)C(=O)c2ccccc2S3=O)CC1 (stereo not drawn)	Pf Dd2 inh 0.5µM
O=C(Nc1ccc(F)cc1)c1cc2cccnn2n1	none
CC(=O)c1ccc(N2CCN(S(=O)(=O)c3cc(-c4noc(C)n4)ccc3C)CC2)cc1	none
c1ccc(COc2ccc(CN3CCSCC3)cc2)nc1	none
O=C(c1ccccc1)N1CCOCC12CCN(Cc1ccc3[nH]ccc3c1)CC2	none
CC(C)c1ccc(CNC(=O)c2ccc(N3CCCC3)c(NC(=O)NCc3ccc(F)cc3)c2)cc1	none
Cc1c(-c2ccc(Br)cc2)c(=O)oc2ccc(OC(=O)N3CCOCC3)cc12	none
COc1ccccc1[C@@H]1CN(C(=O)c2ccc3cccnc3c2)C[C@H]1C(=O)O	none
CCCCn1cc(S(=O)(=O)c2cccc(C)c2)c(=O)c2cc(F)c(N3CCOCC3)cc21	none
CCOC(=O)C1(Cc2ccccc2Cl)CCN(S(=O)(=O)c2ccccc2)CC1	none
O=c1c2oc3ccccc3c2n(Cc2cccc(Cl)c2)c(=O)n1Cc1ccc2c(c1)OCO2	Pf Dd2 inh 10µM
Cc1cccc(NC(=O)CSc2nc3ccccc3c3nc(CCn4cncc4C)nn23)c1	Pf Dd2 inh 10µM
COCC(=O)n1nc(-c2ccco2)nc1NCc1ccccc1Cl	none
CC(C)(C)C(=O)N1CCC(OC2CCN(Cc3ccccc3)CC2)CC1	none
O=C(c1ccccc1OCC1CCCN(CCCc2ccccc2)C1)N1CCCC1 (stereo not drawn)	none
COc1cccc(CN2CCc3nc(N4CCN(C)CC4)ncc3C2)c1	none
COc1ccc(C)cc1NC(=O)CN1C(=O)COc2ccc(S(=O)(=O)N3CCOCC3)cc21	none
COc1ccc(CNC(=O)c2cc3sccc3n2Cc2ccc(F)cc2)cc1	none
CN(Cc1ccccc1)C(=O)C1(c2ccc(NC(=O)C3CC3)cc2)CCCCC1	Pf Dd2 inh 4.47µM
O=C(NCc1nnc2ccc(-c3ccccc3)nn12)c1ccccc1Cl	none
CCCNC(=O)CN1C(=O)c2c(c3ccccc3n2C)C1c1ccc(OC)cc1 (stereo not drawn)	none
COc1cc(C)ccc1C(=O)N1CCC(Cn2cc(C3CC3)nn2)CC1	none
c1ccc(CN2Cc3[nH]cnc3C[C@H]2c2nc(-c3ccccc3)no2)cc1	Pf Dd2 inh 13µM
CC(C)CCNC(=O)c1ccc2c(c1)NC(=O)C(CS(=O)(=O)Cc1cccc(Br)c1)N2 (stereo not drawn)	none
FC(F)(F)c1ccc(O[C@H]2COCCN(Cc3cccnc3)C2)nc1	none
COc1ccc(CC(=O)N[C@H]2[C@H](O)[C@H](O)C[C@@H]2c2ccc(C(F)(F)F)nc2)cc1	none
Cc1cccc(CN2CCCOCCNC(=O)[C@@H]3CCCC[C@@H]32)c1	none
CCN(CC1CCN(C2CCN(C)CC2)CC1)C(=O)c1ccc(-c2ccccc2)cc1	Pf Dd2 inh 13µM
CCOc1ccc(Oc2nc(NC)nc(N3CCOCC3)n2)nn1	none
O=C(Nc1nn(Cc2ccccc2)c2cccc(N3CCOCC3)c12)c1ccncc1	none
Cc1cc(C)c(CNC(=O)c2nc(-c3cccc(O)c3)cc3[nH]ccc23)c(=O)[nH]1	none
O=C(Cn1c(=O)c2c(n1Cc1ccccc1)CN(Cc1ccccc1)CC2)NCc1ccc(F)cc1	none
CCOc1ccccc1NC(=O)c1c(NC(=O)c2ccccc2)sc2c1CCCC2	none
Cc1ccc2nc(N(Cc3cccnc3)C(=O)C3COc4ccccc4O3)sc2c1 (stereo not drawn)	none
CCCN1CCCC2(CCN(c3cc(C)c4cccc(OC)c4n3)C2)C1=O (stereo not drawn)	none
COc1ccc(C)cc1-n1c(-c2ccc(Cl)cc2)cc2c1CC(C)(C)CC2=O	Pf Dd2 inh 1µM
O=C(COc1ccc(F)cc1)N1CCCC(Cc2noc(-c3ccccc3)n2)C1 (stereo not drawn)	none
COc1cc(F)ccc1-c1cc(C(=O)NCc2c(C)cc(C)[nH]c2=O)c2c(c1)N(C(C)C)CCO2	none
O=C(CCn1cnnn1)N1CCCC(CCc2cccc(C(F)(F)F)c2)C1 (stereo not drawn)	none
COc1cc2nc(Nc3cccc(F)c3)nc(N)c2cc1OC	Pf Dd2 inh 2.24µM
Cc1noc(C)c1-c1cnc(Nc2ccc(CN3CCN(C)CC3)cc2)c2c1CCO2	Pf Dd2 inh 5.6µM
Cc1ccnc(SCC(=O)N[C@H]2CCOC[C@H]2C2CCOCC2)n1	none
CCOCCCN(Cc1ccco1)C(=O)c1cc2c(=O)[nH]c3ccc(C)cc3c2s1	Pf Dd2 inh 10µM
Cc1cccc(C)c1Nc1c(-c2cccs2)nc2ncccn12	none
COCCNC(=O)C(=O)NCC(c1cccnc1)N1CCN(c2ccccc2F)CC1 (stereo not drawn)	none
COc1ccc(-c2cnc(Nc3cc(F)cc(N4CCOCC4)c3)c3c2CCO3)cn1	Pf Dd2 inh 11µM
CCCOC(=O)N1CCCC(C(=O)Nc2ccccc2-c2ccc(OC)cc2)C1 (stereo not drawn)	none
CNC(=O)c1cc(-c2cccc(OC)c2OC)cc2c1OCCN2Cc1cccnc1	Pf Dd2 inh 12.6µM
COc1cccc(N2C(=O)NC(=NC3CCCC3)C23CCN(CC2CC2)C3)c1 (stereo not drawn)	none
CCSc1nc2sc3c(c2c(=O)n1-c1ccc(C)c(Cl)c1)CCN(C(C)=O)C3	none
CCCCc1ccc(Nc2cc(C)nc(-n3nc(C)cc3C)n2)cc1	Pf Dd2 inh 2.8µM
Cc1cnc(CCNC(=O)c2ccc(C#N)cc2)n1C1CCC1	none
Cn1nccc1C(=O)N1CCN(Cc2ccc(=O)n(CC3CC3)c2)CC1	none
Cc1ccc(-c2cc(C(=O)N3CCN(S(=O)(=O)c4ccc(Br)s4)CC3)[nH]n2)c(C)c1	Pf Dd2 inh 12.6µM
COc1ccc(-c2ccc3nnc(CNC(=O)c4ccc(OC)cc4C)n3n2)cc1	none
COc1ccc2cc(C3CN(Cc4nc(C(N)=O)no4)CCO3)ccc2c1 (stereo not drawn)	none
Cc1cccc(NC(=O)c2c(NC(=O)c3ccco3)sc3c2CCC(C)C3)c1 (stereo not drawn)	none
Cc1[nH]cnc1CN1CC[C@H](N2CCN(C)CC2)[C@H](CCC(=O)O)C1	none
Cc1noc(-c2ccc(OC3CN(C(=O)c4cccc5[nH]ccc45)C3)cc2)n1	none
COc1cccc(OCc2nc3c(n2Cc2ccccc2)C(=O)N(C)CCN3)c1	none
CCOc1ccc(/C=C/C(=O)Nc2sc3c(c2C(=O)OC)CCC3)cc1	none
